Measured values taken from PubChem BioAssay AID1159580 (chemical genetic matrix, 2015).
In all, about 5,500 compounds went through this assay and about 2,000 (36%) were called active. Inconclusive results (about 18%) are left out. Cut-off read from the data, not from the text of the source: active = normalized growth mostly below about 0.91 (no sharp cut-off); inconclusive = no clear call, values can overlap the other calls; inactive = mostly above about 0.92. Some of the results follow.

Experiment: chemical genetic growth profiling, strain panel (AID 1159580);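 note: tested at 20 µM; growth read once vehicle control cultures reached saturation at 30 °C; 1 = growth at the plate median or of vehicle wells; lower values mean less growth of the strain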
Details: growth OD

Measured: normalized growth

COc1ccccc1OCCNCC(O)COc1cccc2[nH]c3ccccc3c12 (stereo unspecified)
inactive: S. cerevisiae deletion strains, locus YKL009W, strain mrt4, active compounds read low 1.01 | S. cerevisiae deletion strains, locus YKL068W, active compounds read low 1.01 | S. cerevisiae deletion strains, locus YKL085W, strain MDH1 (second series), active compounds read low 1.01 | S. cerevisiae deletion strains, locus YKL085W, strain MDH1, active compounds read low 1.01 | S. cerevisiae deletion strains, locus YKL160W, strain elf1, active compounds read low 1.01 | S. cerevisiae deletion strains, locus YKL190W, strain CNB1, active compounds read low 0.997 | S. cerevisiae deletion strains, locus YKR001C, strain vps1, active compounds read low 1.05 | S. cerevisiae deletion strains, locus YKR026C, strain gcn3, active compounds read low 1.02 | S. cerevisiae deletion strains, locus YKR091W, strain srl3, active compounds read low 1.01 | S. cerevisiae deletion strains, locus YLL001W, strain dnm1, active compounds read low 1.01 | S. cerevisiae deletion strains, locus YLL026W, active compounds read low 1.02 | S. cerevisiae deletion strains, locus YLL041C, strain sdh2, active compounds read low 1.01 | S. cerevisiae deletion strains, locus YLR027C, strain aat2, active compounds read low 1.01 | S. cerevisiae deletion strains, locus YLR039C, strain RIC1, active compounds read low 1.09 | S. cerevisiae deletion strains, locus YLR058C, strain SHM2, active compounds read low 1 | S. cerevisiae deletion strains, locus YLR102C, strain apc9, active compounds read low 1 | S. cerevisiae deletion strains, locus YLR113W, strain HOG1, active compounds read low 0.987 | S. cerevisiae deletion strains, locus YLR221C, strain rsa3, active compounds read low 1.01 | S. cerevisiae deletion strains, locus YLR258W, strain gsy2, active compounds read low 1.02 | S. cerevisiae deletion strains, locus YLR262C, strain YPT6 (second series), active compounds read low 1.05 | S. cerevisiae deletion strains, locus YLR262C, strain YPT6, active compounds read low 1.06 | S. cerevisiae deletion strains, locus YLR268W, strain sec22, active compounds read low 1.01 | S. cerevisiae deletion strains, locus YLR320W, strain mms22, active compounds read low 1.02 | S. cerevisiae deletion strains, locus YLR330W, strain CHS5, active compounds read low 1.01 | S. cerevisiae deletion strains, locus YLR342W, strain FKS1 (second series), active compounds read low 0.993 | S. cerevisiae deletion strains, locus YLR342W, strain FKS1, active compounds read low 1.01 | S. cerevisiae deletion strains, locus YLR357W, strain rsc2, active compounds read low 1 | S. cerevisiae deletion strains, locus YLR370C, strain arc18, active compounds read low 1.01 | S. cerevisiae deletion strains, locus YLR371W, strain rom2, active compounds read low 1.01 | S. cerevisiae deletion strains, locus YLR384C, strain iki3, active compounds read low 1.03 | S. cerevisiae deletion strains, locus YLR418C, strain cdc73, active compounds read low 0.999 | S. cerevisiae deletion strains, locus YML016C, strain PPZ1, active compounds read low 1.01 | S. cerevisiae deletion strains, locus YML032C, strain rad52, active compounds read low 1.02 | S. cerevisiae deletion strains, locus YML120C, strain ndi1, active compounds read low 1.01 | S. cerevisiae deletion strains, locus YML124C, strain tub3, active compounds read low 1.02 | S. cerevisiae deletion strains, locus YMR058W, strain fet3, active compounds read low 1.03 | S. cerevisiae deletion strains, locus YMR078C, strain ctf18, active compounds read low 1.02 | S. cerevisiae deletion strains, locus YMR125W, strain sto1, active compounds read low 1.01 | S. cerevisiae deletion strains, locus YMR129W, active compounds read low 1.01 | S. cerevisiae deletion strains, locus YMR205C, strain PFK2, active compounds read low 1.04 | S. cerevisiae deletion strains, locus YMR223W, strain ubp8, active compounds read low 1 | S. cerevisiae deletion strains, locus YMR231W, strain pep5, active compounds read low 1.01 | S. cerevisiae deletion strains, locus YMR263W, strain SAP30, active compounds read low 0.979 | S. cerevisiae deletion strains, locus YMR307W, strain GAS1, active compounds read low 0.972 | S. cerevisiae deletion strains, locus YNL067W, strain RPL9B, active compounds read low 0.962 | S. cerevisiae deletion strains, locus YNL071W, strain lat1, active compounds read low 0.996 | S. cerevisiae deletion strains, locus YNL128W, strain TEP1, active compounds read low 1 | S. cerevisiae deletion strains, locus YNL153C, strain GIM3, active compounds read low 1 | S. cerevisiae deletion strains, locus YNL183C, strain NPR1, active compounds read low 0.962 | S. cerevisiae deletion strains, locus YNL209W, strain ssb2, active compounds read low 1.02 | S. cerevisiae deletion strains, locus YNL233W, strain BNI4, active compounds read low 1 | S. cerevisiae deletion strains, locus YNL248C, strain rpa49, active compounds read low 1.02 | S. cerevisiae deletion strains, locus YNL250W, strain rad50, active compounds read low 1 | S. cerevisiae deletion strains, locus YNL271C, strain bni1, active compounds read low 1.02 | S. cerevisiae deletion strains, locus YNL298W, strain CLA4, active compounds read low 1.03 | S. cerevisiae deletion strains, locus YNL307C, strain MCK1, active compounds read low 1.01 | S. cerevisiae deletion strains, locus YNL322C, strain KRE1 (second series), active compounds read low 0.989 | S. cerevisiae deletion strains, locus YNL322C, strain KRE1, active compounds read low 1 | S. cerevisiae deletion strains, locus YNR049C, strain mso1, active compounds read low 1.01 | S. cerevisiae deletion strains, locus YNR052C, strain pop2, active compounds read low 1.01 | S. cerevisiae deletion strains, locus YOL006C, strain TOP1, active compounds read low 1 | S. cerevisiae deletion strains, locus YOL012C, strain htz1 0.91 | S. cerevisiae deletion strains, locus YOL147C, strain pex11, active compounds read low 1.01 | S. cerevisiae deletion strains, locus YOR001W, strain rrp6, active compounds read low 1.01 | S. cerevisiae deletion strains, locus YOR061W, strain CKA2, active compounds read low 1.01 | S. cerevisiae deletion strains, locus YOR069W, strain VPS5, active compounds read low 0.997 | S. cerevisiae deletion strains, locus YOR070C, strain gyp1, active compounds read low 1 | S. cerevisiae deletion strains, locus YOR080W, strain dia2, active compounds read low 1 | S. cerevisiae deletion strains, locus YOR083W, strain WHI5, active compounds read low 1 | S. cerevisiae deletion strains, locus YOR106W, strain vam3, active compounds read low 1.02 | S. cerevisiae deletion strains, locus YOR136W, strain idh2, active compounds read low 1.02 | S. cerevisiae deletion strains, locus YOR144C, strain elg1, active compounds read low 1.02 | S. cerevisiae deletion strains, locus YOR184W, strain ser1, active compounds read low 0.999 | S. cerevisiae deletion strains, locus YOR231W, strain MKK1, active compounds read low 0.999 | S. cerevisiae deletion strains, locus YOR265W, strain rbl2, active compounds read low 0.996 | S. cerevisiae deletion strains, locus YOR270C, strain vph1, active compounds read low 1.03 | S. cerevisiae deletion strains, locus YOR290C, strain snf2, active compounds read low 1.01 | S. cerevisiae deletion strains, locus YOR316C, strain cot1, active compounds read low 1.02 | S. cerevisiae deletion strains, locus YPL051W, strain arl3, active compounds read low 1.01 | S. cerevisiae deletion strains, locus YPL055C, strain LGE1, active compounds read low 1.01 | S. cerevisiae deletion strains, locus YPL078C, strain atp4, active compounds read low 1.03 | S. cerevisiae deletion strains, locus YPL106C, strain sse1, active compounds read low 1.02 | S. cerevisiae deletion strains, locus YPL240C, strain hsp82, active compounds read low 1.01 | S. cerevisiae deletion strains, locus YPL241C, strain CIN2, active compounds read low 0.996 | S. cerevisiae deletion strains, locus YPL256C, strain CLN2, active compounds read low 0.994 | S. cerevisiae deletion strains, locus YPR119W, strain clb2, active compounds read low 1.02 | S. cerevisiae deletion strains, locus YPR141C, strain kar3, active compounds read low 1.03 | S. cerevisiae deletion strains, locus YPR163C, strain tif3, active compounds read low 1.02 | S. cerevisiae deletion strains, locus YPR167C, strain met16, active compounds read low 1.02 | S. cerevisiae deletion strains, strain wtn01, active compounds read low 1.01 | S. cerevisiae strains, strain wild type, active compounds read low 0.984
